The source of these data is PMC9911399, “Two distinct binding modes provide the RNA-binding protein RbFox with extraordinary sequence specificity”.

Numbering of substitutions follows the chain as printed; changes in the protein carry UniProt numbers. Whole data set: some 16,000 sequences, median “ka relative to ugcaugu” near 0.0091, cut for the highest 2% near 0.032. The sample as a whole holds a higher share of the highest values than the screen did.

To fix the notation:
T1: RBFOX1 RRM (Homo sapiens, UniProt Q9NWB1 109-208)
T1 sequence: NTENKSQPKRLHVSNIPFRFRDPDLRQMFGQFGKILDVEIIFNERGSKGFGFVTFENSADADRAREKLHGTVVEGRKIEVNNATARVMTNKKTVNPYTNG

B1: UCUCUCC (DNA:RNA)
RNA: GGGAGACCGGAAUUCAGAUUGUCCUCUCUCCUUAAAUCCCGUCGUAGCCACCA
DNA 1: CAATCTGAATTCCGGTCTCCC
DNA 2: TGGTGGCTACGACGGGATT
B2: GACACAG (DNA:RNA)
RNA: GGGAGACCGGAAUUCAGAUUGUCCGACACAGUUAAAUCCCGUCGUAGCCACCA
DNA 1: CAATCTGAATTCCGGTCTCCC
DNA 2: TGGTGGCTACGACGGGATT
B3: UCUUGGG (DNA:RNA)
RNA: B1 RNA with C28U, U29G, C30G, C31G
DNA 1: CAATCTGAATTCCGGTCTCCC
DNA 2: TGGTGGCTACGACGGGATT
B4: UCCGCCC (DNA:RNA)
RNA: B1 RNA with U27C, C28G, U29C
DNA 1: CAATCTGAATTCCGGTCTCCC
DNA 2: TGGTGGCTACGACGGGATT
B5: CCGCAGG (DNA:RNA)
RNA: B1 RNA with U25C, U27G, U29A, C30G, C31G
DNA 1: CAATCTGAATTCCGGTCTCCC
DNA 2: TGGTGGCTACGACGGGATT
B6: UGCUACU (DNA:RNA)
RNA: B1 RNA with C26G, U27C, C28U, U29A, C31U
DNA 1: CAATCTGAATTCCGGTCTCCC
DNA 2: TGGTGGCTACGACGGGATT
B7: GGCCACG (DNA:RNA)
RNA: B2 RNA with A26G, A28C, C29A, A30C
DNA 1: CAATCTGAATTCCGGTCTCCC
DNA 2: TGGTGGCTACGACGGGATT
B8: GGCACCG (DNA:RNA)
RNA: B2 RNA with A26G, A30C
DNA 1: CAATCTGAATTCCGGTCTCCC
DNA 2: TGGTGGCTACGACGGGATT
B9: CGGCACG (DNA:RNA)
RNA: B1 RNA with U25C, C26G, U27G, U29A, C31G
DNA 1: CAATCTGAATTCCGGTCTCCC
DNA 2: TGGTGGCTACGACGGGATT
B10: UGGCGGU (DNA:RNA)
RNA: B1 RNA with C26G, U27G, U29G, C30G, C31U
DNA 1: CAATCTGAATTCCGGTCTCCC
DNA 2: TGGTGGCTACGACGGGATT
B11: UGGGCGC (DNA:RNA)
RNA: B1 RNA with C26G, U27G, C28G, U29C, C30G
DNA 1: CAATCTGAATTCCGGTCTCCC
DNA 2: TGGTGGCTACGACGGGATT
B12: CUGGCGG (DNA:RNA)
RNA: B2 RNA with G25C, A26U, C27G, A28G, A30G
DNA 1: CAATCTGAATTCCGGTCTCCC
DNA 2: TGGTGGCTACGACGGGATT
B13: UGGGCGG (DNA:RNA)
RNA: B2 RNA with G25U, A26G, C27G, A28G, A30G
DNA 1: CAATCTGAATTCCGGTCTCCC
DNA 2: TGGTGGCTACGACGGGATT
B14: CUGGCGC (DNA:RNA)
RNA: B2 RNA with G25C, A26U, C27G, A28G, A30G, G31C
DNA 1: CAATCTGAATTCCGGTCTCCC
DNA 2: TGGTGGCTACGACGGGATT
B15: UGGCGCU (DNA:RNA)
RNA: B1 RNA with C26G, U27G, U29G, C31U
DNA 1: CAATCTGAATTCCGGTCTCCC
DNA 2: TGGTGGCTACGACGGGATT
B16: CAGCUCC (DNA:RNA)
RNA: B1 RNA with U25C, C26A, U27G
DNA 1: CAATCTGAATTCCGGTCTCCC
DNA 2: TGGTGGCTACGACGGGATT
B17: AGACUGC (DNA:RNA)
RNA: B1 RNA with U25A, C26G, U27A, C30G
DNA 1: CAATCTGAATTCCGGTCTCCC
DNA 2: TGGTGGCTACGACGGGATT
B18: AGGGAGG (DNA:RNA)
RNA: B2 RNA with G25A, A26G, C27G, A28G, C29A, A30G
DNA 1: CAATCTGAATTCCGGTCTCCC
DNA 2: TGGTGGCTACGACGGGATT
B19: AAGUGUC (DNA:RNA)
RNA: B2 RNA with G25A, C27G, A28U, C29G, A30U, G31C
DNA 1: CAATCTGAATTCCGGTCTCCC
DNA 2: TGGTGGCTACGACGGGATT
B20: UGAGCAU (DNA:RNA)
RNA: B2 RNA with G25U, A26G, C27A, A28G, G31U
DNA 1: CAATCTGAATTCCGGTCTCCC
DNA 2: TGGTGGCTACGACGGGATT

In the assay the target is T1, RBFOX1 RRM. The experiment in a line: EMSA; HiTS-Eq, 1 nM pool, 10 min; buffer printed only for the single-RNA assays: 10 mM Tris pH 7.5, 150 mM NaCl, 3.4 mM EDTA, 0.001% NP-40, 30 C. The settings on record: tags: His6 N-terminal (pET28a); label: 5' 32P. An outline of the steps: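 These values rest on relative association constants, computed from read-count changes of each RNA species versus the control reaction and normalised to the cognate motif. Reads came from free RNA recovered by 8% native PAGE after purified RbFox RRM (wild type or mutant) at increasing concentrations was equilibrated for 10 min in 50 µL with 1 nM of a 5′-radiolabelled pool with 7 randomized nucleotides and DNA-annealed flanks.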
Regarding B1, the binding signal is 0.00975 KA relative to UGCAUGU. For B2, the binding signal is 0.00906 KA relative to UGCAUGU. With B3, the binding signal is 0.00663 KA relative to UGCAUGU. On to B4, for which the binding signal is 0.00894 KA relative to UGCAUGU.

Take B5: the binding signal is 0.0108 KA relative to UGCAUGU.

With B6, the binding signal was 0.0158 KA relative to UGCAUGU. B7: the binding signal was 0.00911 KA relative to UGCAUGU.

Consider B8, for which the binding signal is 0.0143 KA relative to UGCAUGU. The value for B9 was 0.0377 KA relative to UGCAUGU; that for B10 was 0.0227 KA relative to UGCAUGU; that for B11 was 0.0335 KA relative to UGCAUGU. The value for B12 was 0.00866 KA relative to UGCAUGU; that for B13 was 0.0408 KA relative to UGCAUGU; that for B14 was 0.02 KA relative to UGCAUGU. For the molecule B15, the binding signal is 0.0198 KA relative to UGCAUGU.

As for B16, the binding signal was 0.00767 KA relative to UGCAUGU.

Regarding B17, the binding signal is 0.0128 KA relative to UGCAUGU. As to B18, the binding signal is 0.0245 KA relative to UGCAUGU. As to B19, the binding signal was 0.0153 KA relative to UGCAUGU. The value for B20 was 0.0172 KA relative to UGCAUGU.
